D1 antag – Antagonist of Human D 1 Dopamine Receptor: qHTS; D(1A) dopamine receptor (Homo sapiens), P21728; HEK293 TREx D1 cells, calcium flux, dopamine EC80; active compounds read low; activity change, negative = inhibition, % at 10 µM; actives 3.2% (n = 360,000); AID 504652, 2011; in the data active means activity change below about -30%; further: on the % scale 0 is the no-effect control and ±100 the full control effect
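Allosteric or orthosteric antagonism assessed as attenuation of the calcium response to EC80 dopamine, added 180 s after compound, in induced HEK293 Trex D1 cells loaded with no-wash calcium dye.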
D1 ag – Allosteric Agonists of the Human D1 Dopamine Receptor: qHTS; activation, % at 2 µM; D(1A) dopamine receptor (Homo sapiens), P21728; actives 1% (n = 360,000); HEK293 T-REx D1 cells, calcium flux, agonist mode; further: 0% is about no effect
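Tetracycline-induced HEK293 TREx D1 cells, force-coupled to calcium signalling, were dye-loaded with a no-wash calcium kit. Compound was pin-added after a 10 s baseline. Fluorescence was read kinetically at 1 cycle/s for 180 s, with calcium rises flagged as agonism.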
TRHR PAM – qHTS for Small Molecule Agonists and Allosteric Enhancers of Human TRH Receptor: Primary Screen for Enhancers; Thyrotropin-releasing hormone receptor (Homo sapiens), P34981; TRHR cells, fluo-8 calcium fluorescence, EC20 TRH enhancement; enhancement, % at 2 µM; actives 0.66% (n = 360,000); AID 493056, 2011; in the data active means enhancement above about 30%; further: 0% is about no effect
Target sequence (P34981 whole entry, looked up): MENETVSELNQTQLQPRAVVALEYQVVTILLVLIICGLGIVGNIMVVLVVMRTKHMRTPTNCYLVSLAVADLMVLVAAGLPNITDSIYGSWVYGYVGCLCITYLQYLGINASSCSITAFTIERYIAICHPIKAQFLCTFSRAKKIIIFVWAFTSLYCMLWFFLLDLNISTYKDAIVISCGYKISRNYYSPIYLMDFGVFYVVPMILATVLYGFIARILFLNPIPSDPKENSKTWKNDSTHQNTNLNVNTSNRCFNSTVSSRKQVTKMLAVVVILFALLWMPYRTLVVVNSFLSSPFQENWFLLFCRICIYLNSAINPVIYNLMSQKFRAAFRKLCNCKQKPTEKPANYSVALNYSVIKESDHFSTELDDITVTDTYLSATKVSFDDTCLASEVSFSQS
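Enhancer read-out: after compound pinning and an initial kinetic agonist-mode read, an EC20 of TRH (10 nM final) was injected and fluo-8 calcium signal (Ex 480/Em 530) followed at 1 s/cycle for 100 cycles in TRHR-expressing cells.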
TRHR agonist – qHTS for Small Molecule Agonists and Allosteric Enhancers of Human TRH Receptor: Primary Screen for Agonists; Thyrotropin-releasing hormone receptor (Homo sapiens), P34981; TRHR cells, calcium flux fluo-8, FDSS agonist mode; activation, % at 2 µM; actives 0.18% (n = 360,000); AID 493084, 2011; further: 0% is about no effect
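Fluo-8-loaded TRHR cells; 10 s baseline, compound added, kinetic Ca2+ fluorescence read 1/s, agonist mode.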
D1 potentiator – Potentiators of Human D1 Dopamine Receptor: qHTS. D(1A) dopamine receptor (Homo sapiens), P21728. HEK293 TREx D1 cells, calcium flux, dopamine EC20 potentiation. potentiation, % at 10 µM. actives 0.036% (n = 360,000). AID 504651, 2011; in the data active means potentiation above about 30%; further: 0% is about no effect
Starred values were filed as active, the others as inactive; . = not tested or not shown; ! = not confirmed by another sample. Compounds with a hit are over-represented: about 4.7% of the library has one in this group of screens. Unless noted, no stated cut-off is given here; in the data, active means activation above about 30%; inactive means the rest.

SMILES	D1 antag	D1 ag	TRHR PAM	TRHR agonist	D1 potentiator
O=C(Nc1cccnc1)C1CCN(S(=O)(=O)c2cccs2)CC1	-32*	1	-3	0	-6
Fc1ccc(CNC(=S)NCc2cccc(Cl)c2)cc1	-33*	-1	0	0	-4
COc1ccccc1NC(=O)Nc1ccc(N2CCOCC2)cc1	-43*	-1	7	1	0
Cc1ccc(C)c(NC(=S)NNC(=O)c2ccco2)c1	-35*	3	6	0	-8
Cc1cc(-n2ccnc(NCCc3ccc(S(N)(=O)=O)cc3)c2=O)ccc1Br	-1	1	0	0	-2
COc1ccc(CCNc2ncnc3c2cnn3-c2ccc(C)c(Cl)c2)cc1	-63*	3	0	1	-4
NC(=O)c1ccc(-n2nnnc2Oc2ccccc2)cc1	-49*	-2	0	0	2
CCn1c(=O)n(CC)c2cc(N3CCCC3)c(NC(=O)c3ccc(C)cc3)cc21	-16	-1	-5	-1	-1
O=C(O)c1ccc(NC(=S)NC(=O)c2cncc(Br)c2)cc1	-1	6	34*	1	-2
Cc1nc2sc(C(N)=O)c(N)c2c2c1CCCC2	-30*	4	-2	-3	-3
COc1ccccc1CNC(=O)C(Cc1ccccc1)NS(=O)(=O)c1ccc2c(c1)CCN2C(C)=O (stereo not given)	6	4	-4	0	1
O=C(N=C1SC2CS(=O)(=O)CC2N1c1ccc(Br)cc1)C1CCCO1 (stereo not given)	0	4	4	0	4
Cc1ccc(Cn2c(CN3CCC(C(=O)NCCc4ccccc4)CC3)cc3ccccc32)cc1	9	43*	14	1	-3
O=C(CSc1nc2c(cnn2-c2ccc(F)cc2)c(=O)[nH]1)Nc1ccccc1C(F)(F)F	3	2	-2	-1	1
COc1cc(OC)c2c(C)cc(=O)oc2c1C(CCN1CCN(c2ccccc2)CC1)c1ccc2c(c1)OCO2 (stereo not given)	-79*	5	8	0	-9
CCNc1ccc(C(=O)OCC(=O)NCc2ccccc2Cl)cc1[N+](=O)[O-]	-88*	2	5	0	-1
COc1ccc(OC)c(C(=O)NC(CC(N)=O)c2ccc(NCCN3CCCCC3)c([N+](=O)[O-])c2)c1 (stereo not given)	-16	3	-4	-1	7
O=C(COc1ccc2ccc(=O)oc2c1)Nc1ccc(CCO)cc1	-49*	2	-3	0	-3
CN(Cc1ccccc1)S(=O)(=O)c1ccc(OCC(=O)N2CCOCC2)cc1	-32*	8	-5	0	-3
Cc1nc(SCC(=O)Nc2ccc3c(c2)OCCO3)nc(C)c1C	-4	3	-6	0	11
C=Cc1ccc(Cn2c(=O)n(C)c(=O)c3sccc32)cc1	-34*	16	-7	-2	-2
COc1ccc(/C=C2\N=C(SC)N(c3ccccc3OC)C2=O)cc1	-34*	14	-6	-1	-8
CC1=C(C(=O)Nc2ccccc2Br)C2(CCC(C)CC2)OC1=O (stereo not given)	4	1	-11	0	-3
Cn1cc(CNC(=O)c2cc(-c3ccccc3)nc3ccc(Br)cc23)cn1	-34*	2	-1	0	-1
COc1ccc(C(=O)Nc2nnc(S(=O)(=O)N(CC(C)C)c3ccc(C)cc3)s2)cc1OC	2	11	-2	0	-3
SMILES	D1 antag	D1 ag	TRHR PAM	TRHR agonist	D1 potentiator
CC1CN(S(=O)(=O)Cc2ccccc2)CC(C)O1 (stereo not given)	-9	1	2	0	0
CCC(Sc1nc2ccccc2c2nc(CCc3c(C)n[nH]c3C)nn12)C(=O)Nc1ccc(F)cc1 (stereo not given)	53	9	4	0	0
O=C1CN(C(=O)CSc2nc3ccccc3c(=O)n2Cc2ccc(F)cc2)c2ccccc2N1	-59*	10	-6	0	-8
Cc1ccc(OCCCn2ccnc2)c([N+](=O)[O-])c1	-6	1	-2	0	1
CCCCC(=O)N1CCN(c2nc(-c3ccc(F)cc3)cs2)CC1	-31*	2	0	-1	-4
CCN(CC)c1ccc2cc(S(=O)(=O)c3ccc(C)cc3)c(=O)oc2c1	-3	120*	-1	0	2
COC(=O)c1cccc(CN2C(=O)SC(Nc3ccc(C)cc3)C2=O)c1 (stereo not given)	-3	2	-3	-1	1
CCNC(=O)C/C(C)=N/NC(=O)C12CC3CC(CC(C3)C1)C2	-32*	0	0	0	-4
N#Cc1ccc(C[C@@H](NS(=O)(=O)c2ccc(C(=O)O)cc2)C(=O)O)cc1	-35*	2	5	-1	-5
CC12CC3CC(C)(C1)CC(C(=O)NNC(=O)c1ccncc1)(C3)C2	9	1	2	0	7
CNC(=S)N1N=C(c2ccc(C)cc2)CC1c1ccc(OC)cc1 (stereo not given)	-40*	-1	9	0	-1
Cc1ccc(NC(=O)C2CCN(S(=O)(=O)c3cccs3)CC2)cc1	-37*!	22	-1	0	-11
COC(=O)c1ccc(C23CC4(C2)[C@H](CN(C)[C@@H]4c2ccccc2)C3c2ccc(C(F)(F)F)cc2)cc1 (stereo not given in full)	-52*	1	-5	0	1
CN(CC1CCCO1)S(=O)(=O)c1ccc(C(=O)Nc2nnc(-c3ccccc3)o2)cc1 (stereo not given)	-15	0	12	0	-4
O=c1oc(-c2ccco2)nc2c1cnn2-c1ccccc1	-19	-1	3	0	4
Cc1cc(C)n(-c2ccc(NC(=O)C3CCCCN3Cc3cccc4c3OCO4)cc2)n1 (stereo not given)	3	3	30*	0	1
O=C(NCCCn1ccnc1)C(=O)NCC1OCCN1S(=O)(=O)c1ccc(Cl)cc1 (stereo not given)	-11	-1	5	0	-1
CC1CCN(S(=O)(=O)c2ccc3nc(Nc4cccc(F)c4)ccc3c2)CC1	-23	1	-2	1	-4
N#Cc1cc2c(nc1SCC(=O)Nc1sc3c(c1C#N)CCC3)CCC2	-42*	1	-1	0	-1
COc1ccc2c(c1)OC[C@H]1[C@H]2N2C(=O)[C@H](C)NC(=O)[C@@]2(C)[C@H]1c1ccccc1	.	1	0	0	2
COc1cc(O)c(C(CCN2CCCC2)c2ccc3c(c2)OCO3)c(OC)c1 (stereo not given)	21	7	16	0	-3
COCCCn1c(=N)c(C(=O)NC2CCCC2)cc2c(=O)n3cc(C)ccc3nc21	5	86*	3	11	0
Cc1ccccc1OC(C)C(=O)N1CCN(c2ccccn2)CC1 (stereo not given)	-12	2	-6	0	-3
